Assay outcomes: PubChem, National Center for Advancing Translational Sciences (NCATS)
DT40 TDP1 CPT – growth inhibition of DT40 Tdp1-/-;hTDP1 cells with camptothecin (screen for TDP1 inhibitors) | chicken DT40 Tdp1-/-;hTDP1 cells + 20 nM CPT, ATP luminescence, 48 h | Potency, µM (doses to about 46.2 µM), for inactives: at the highest dose activity change, negative = growth inhibition, usual class: inhibitors | hit rate 12% among 420,000; also: nearly all actives have a fitted effect of over 55% in size
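Chicken DT40 Tdp1-/- cells stably complemented with human TDP1 were seeded at 400 cells/well in medium containing 20 nM camptothecin, exposed to pin-transferred compounds, and grown at 37 °C for at least 48 hr. Viability was read as ATP luminescence.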
HT1080 IDH1KD tx – toxicity to HT-1080 IDH1 knockdown cells (counter line); HT-1080 IDH1 knockdown viability, ATP luminescence, 48 h; Potency, µM (doses to about 46.1 µM), inactives show at the highest dose activity, negative = toxicity, usual class: cytotoxic; hit rate 2% among 360,000;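 also: 0% = DMSO wells and -100% = cell-free medium wells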
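In this qHTS, HT-1080 cells depleted of IDH1 are exposed for 48 h at 37 °C to compound titrations. Toxicity is scored from CellTiter-Glo luminescence, with DMSO as full viability and medium alone as none.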
HT1080-NT tox – kills 2HG-producing HT-1080-NT fibrosarcoma cells; HT-1080-NT fibrosarcoma viability, CellTiter-Glo ATP luminescence, 48 h; hit rate 1.6% among 360,000; Potency, µM (top dose mostly 46.1 µM), for inactives: at the top dose activity, negative = less viability, actives largely listed as cytotoxic;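 also: NT is the 2HG producing partner of a matched IDH1 knockdown line; 0% = DMSO-treated cells and -100% = media-only wells without cells; nearly all actives have a fitted effect of over 55% in size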
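A 48-hour cytotoxicity screen used HT-1080-NT cells plated 2 hours before compound delivery. ATP-based CellTiter-Glo luminescence measured viability, normalized to DMSO and no-cell controls.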
TDP1 cell noCPT – qHTS for Inhibitors of human tyrosyl-DNA phosphodiesterase 1 (TDP1): qHTS in cells in absence of CPT. AID 686978, 2013. Potency, µM (top dose mostly 46.2 µM), for the others: top-dose activity change, negative = growth inhibition, hits mostly inhibitors. hit rate 15% among 420,000. DT40 Tdp1-/- hTDP1 cells, no CPT, ATP luminescence, 48 h; also: nearly all actives have a fitted effect of over 55% in size
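No-CPT arm: Tdp1-/-;hTDP1 DT40 cells (400/well) plus compounds, incubated ≥48 hr at 37 °C. Readout CellTiter-Glo luminescence.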
KB-V1 cytotox – KB-V1 MDR subline cytotoxicity; KB-V1 MDR cells viability, CellTiter-Glo, 72 h; Potency, µM (top dose mostly 46.1 µM), hits mostly cytotoxic; hit rate 3.4% among 400,000; AID 1347076; also: nearly all actives have a fitted effect of over 60% in size
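Readout: CellTiter-Glo luminescence, 10 min after addition. Cells: KB-V1 MDR subline, 72 h at 37 degrees C with compound. Analysis: corrected, normalized data fitted to concentration-effect curves.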
KB-3-1 tox – kills parental KB-3-1 adenocarcinoma cells. KB-3-1 viability, CellTiter-Glo ATP luminescence, 72 h. Potency, µM (doses to about 46.1 µM), most hits filed as cytotoxic. hit rate 1.4% among 400,000. AID 1347075; also: nearly all actives have a fitted effect of over 60% in size
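Viability of parental KB-3-1 cells, measured by CellTiter-Glo luminescence, followed a 72 h incubation at 37 °C with pinned compounds in phenol-red-free DMEM containing 10% FBS.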
The depositor's hits bear a star; i = inactive; ? = inconclusive; · = no result given; [ ] = dose if it differs, or a comment. Most compounds without a hit are left out; they make up all but 19% or so of the library. Calls follow the shape of the dose curve; as a rule, active = well fitted curve in the direction sought with a large enough effect; inconclusive = small, poorly fitted or top-dose-only effect, or another doubt; inactive = no such curve, though single readings can be large; an effect the other way counts as inactive or inconclusive. Unless noted, % is scaled to controls: 0 for no effect and ±100 for the full control effect; potency is read from the fitted curve at half-maximal effect.

SMILES | DT40 TDP1 CPT | HT1080 IDH1KD tx | HT1080-NT tox | TDP1 cell noCPT | KB-V1 cytotox | KB-3-1 tox
CCOc1cc(CNC2CCCC2)c(Cl)cc1OCC(=O)Nc1ccccc1 | 18.4µM* | -16.3% | -23.7% | 18.4µM* | i | i
Fc1cc(F)cc(-c2c(-c3ccccc3)ncc3ccc(F)cc23)c1 | 13µM* | 12.2% | 2.0% | 7.31µM* | i | ?
COc1ccc(-c2csc3ncnc(Oc4cccc5ccc(C)nc45)c23)cc1 | 16.4µM* | -28.7% | -5.4% | ? | i | i
S=C(NCCCc1cnc[nH]1)NCCCN(Cc1ccc(Cl)cc1)c1cc(-c2ccccc2)ccn1 | ? | · | · | ? | i | i
CN(C1CCCCC1)C(CNS(=O)(=O)c1ccc(Cl)cc1)c1ccccc1 (stereo unspecified) | -24.1% | 7.8% | 6.7% | -8.0% | ? | i
Cc1cccc2c1N(CCOc1ccc(C(C)(C)C)cc1)C(=O)C2=O | 2.91µM* | ? | ? | 4.11µM* | i | ?
CCN1C(=O)[C@H]2[C@@H](c3ccc(C(F)(F)F)cc3)N[C@]3(CCCN(Cc4ccc(C(F)(F)F)cc4)C3=O)[C@H]2C1=O | 11.6µM* | -13.4% | -10.5% | 11.6µM* | i | i
CCc1ccc(-n2cc(-c3ccc(F)cc3)[n+]3c2SCCC3)cc1 | 4.61µM* | ? | ? | 1.84µM* | i | 9.2µM*
COc1ccc(C)cc1NC(=O)CSc1nnc(-c2cc3cccc(OC)c3o2)n1N | ? | ? | ? | 16.4µM* | i | i
COc1cccc(N2CCN(C(=O)c3cc4cc5cc(C)ccc5nc4s3)CC2)c1 | -22.8% | · | · | -27.6% | i | i
CCCNC(=O)c1oc2ccc3c(c2c1C)C(=O)CC(C)(C)O3 | -17.3% | 8.6% | -2.0% | ? | i | i
COc1ccc(/C=C/C(=O)OCC(=O)N2c3ccccc3CC2C)c(OC)c1 (stereo unspecified) | ? | 2.0% | 3.5% | 18.4µM* | i | i
CC(C)[C@H](NC(=O)N1c2ccccc2NC(=O)[C@@H]1C(C)C)C(=O)N[C@H](Cc1ccccc1)C(=O)O | 2.5% | 8.8% | 7.0% | -0.3% | i | i
O=S(=O)(Nc1ccc(C(O)(C(F)(F)F)C(F)(F)F)cc1)c1ccc(Cl)c2nonc12 | 13µM* | 14.6µM* | 20.6µM* | 14.6µM* | ? | ?
O=C1c2cccc3c(N4CCCCC4)ccc(c23)C(=O)N1c1ccc(O)cc1 | ? | -15.9% | 1.4% | 23.1µM* | i | i
CC(C)(C)C(=O)Cn1ncc(N2CCCC2)c(Br)c1=O | 9.9% | 3.0% | 3.4% | -13.3% | i | i
CC(=O)CCc1oc2ccc([N+](=O)[O-])cc2c1-c1ccc(C)o1 | 6.3% | 1.7% | 0.5% | -11.8% | i | i
COCCn1c(C)cc(C(=O)COC(=O)/C=C/c2c(C)nn(C3CCS(=O)(=O)C3)c2Cl)c1C (stereo unspecified) | ? | 2.2% | 5.8% | ? | ? | i
O=S(=O)(c1ccc(F)c2ccccc12)N1CCCCC1 | -26.5% | -3.9% | -7.2% | -18.0% | i | ?
Cc1cc(Cl)ccc1NC(=S)N1CCN(Cc2ccccc2)CC1 | 6.0% | 18.4% | 8.0% | -26.2% | 23.1µM* | i
Cc1ccc(-n2nnnc2SCC(=O)NC2CCCc3ccccc32)cc1 (stereo unspecified) | ? | 2.5% | 14.8% | 18.4µM* | i | i
Cc1ccc(C)c(Cc2c(C)nc(C)[nH]c2=O)c1 | -8.5% | 11.1% | 3.2% | -9.5% | i | i
COc1cc(OC)cc(OCC(O)Cn2cnc3cc(C)c(C)cc32)c1 (stereo unspecified) | ? | -5.4% | 1.5% | 16.4µM* | ? | i
COc1ccccc1CNC(=O)CCC1N=C2c3ccccc3N=C(SCC(=O)Nc3ccc(N(C)C)cc3)N2C1=O (stereo unspecified) | ? | · | · | 20.6µM* | i | i
Cc1ccc(C2=NN(C(=O)CCC(=O)O)C(c3cn(-c4ccccc4)nc3-c3ccc(C)cc3)C2)cc1 (stereo unspecified) | -12.0% | 0.9% | 4.3% | -19.8% | ? | i
SMILES | DT40 TDP1 CPT | HT1080 IDH1KD tx | HT1080-NT tox | TDP1 cell noCPT | KB-V1 cytotox | KB-3-1 tox
Cc1nn(CC(=O)Nc2ccc3nc4n(c(=O)c3c2)CCCC4)c(C)c1[N+](=O)[O-] | -7.7% | 8.6% | 10.7% | -22.8% | i | i
COC(=O)[C@@]12C[C@@H](CC(=O)N3CCOCC3)C(=O)N(Cc3ccccc3)C1=CCC(C)(C)C2 | -6.9% | 5.7% | 3.9% | ? | ? | i
Cc1ccc(Cl)cc1N1CCN(S(=O)(=O)c2cn(C)c(C)n2)CC1 | -20.2% | · | · | ? | i | i
O=C(COC(=O)CNC(=O)c1ccccc1F)Nc1ncc(Cl)cc1Cl | -16.1% | -3.9% | 2.8%[9.24 µM] | 14.4% | ? | i
CC(C)(C)OC(=O)N/N=C/c1cc(N=Nc2ccccc2)ccc1O | ? | ? | -3.7% | ? | i | ?
CC(C)Oc1ccc(C(=O)Nc2nc3c(s2)CC(C(C)(C)C)CC3)cc1 (stereo unspecified) | 16.4µM* | · | · | 13µM* | i | i
O=C(NCCCN1CCN(c2cccc(Cl)c2)CC1)C1(S(=O)(=O)c2ccc(Cl)cc2)CC1 | ? | -16.9% | -9.2% | ? | i | ?
O=C(C1CC12CCN(Cc1cccc3cccnc13)CC2)N1CCN(Cc2cccs2)CC1 (stereo unspecified) | 1.64µM* | · | · | ? | · | ·
CCOc1nc(C#N)nc(N(c2ccccc2)c2ccccc2)n1 | 1.1% | · | · | -7.3% | ? | ?
COC(=O)c1[nH]c2c(c1C)C(=O)CC(c1cc(OC)ccc1OC)C2 (stereo unspecified) | 3.26µM* | 20.6µM* | ? | 2.91µM* | 5.17µM* | 3.66µM*
COc1ccc(C)c2sc(N(CCN(C)C)C(=O)/C=C/c3cccs3)nc12 | ? | ? | 20.6µM* | ? | ? | ?
